# Experimental data taken from PubChem BioAssay AID894 (National Center for Advancing Translational Sciences (NCATS), 2007).
# The campaign covered roughly 150,000 compounds. About 6,500 (4.3%) were called active. Another 12% or so got no clear call; they are omitted. Calls follow the shape of the dose curve; as a rule, active = well fitted inhibition curve with a large enough effect (not every such curve was filed as active); inconclusive = small, poorly fitted or top-dose-only effect, or another doubt; inactive = no such curve, though single readings can be large or run the other way. The entries come from a sample that favours actives as a whole.
# Target: 15-hydroxyprostaglandin dehydrogenase [NAD(+)] (Homo sapiens) (UniProt P15428)
# Sequence (P15428 whole entry, looked up): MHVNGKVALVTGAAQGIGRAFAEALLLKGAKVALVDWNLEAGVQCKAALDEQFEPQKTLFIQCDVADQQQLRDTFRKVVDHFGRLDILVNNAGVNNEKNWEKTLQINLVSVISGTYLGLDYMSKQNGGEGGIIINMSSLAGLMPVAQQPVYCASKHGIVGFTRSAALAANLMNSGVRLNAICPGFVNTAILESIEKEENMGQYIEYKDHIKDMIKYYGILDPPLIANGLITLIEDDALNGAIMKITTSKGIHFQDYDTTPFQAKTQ
# Test: qHTS Assay for Inhibitors of HPGD (15-Hydroxyprostaglandin Dehydrogenase)
# Conditions: purified HPGD, NADH fluorescence kinetic, PGE2 substrate; activity change, negative = inhibition: active compounds read low
# Outline: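 20 nM HPGD preincubated 15 min at room temperature with compound in 50 mM Tris-HCl pH 8, 0.01% Tween 20. Started with 1 mM NAD+ and 30 uM prostaglandin E2; NADH fluorescence (360/450 nm) read 5 times over 30-s intervals, last minus first.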
# % is scaled to controls: 0 for no effect and ±100 for the full control effect; potency is read from the fitted curve at half-maximal effect.
Compound,"activity change, negative = inhibition",Potency
COc1cc(NS(=O)(=O)c2ccc(N/C=C(\C=O)c3nc4cc(Cl)ccc4o3)cc2)nc(OC)n1,–,14.1 µM (active)
CCCc1nc(SCC(=O)Nc2ccccc2OC)c2c(=O)n(C)c(=O)n(C)c2n1,-0.308% (inactive),–
Cc1c(C(=O)NCC2CCCO2)sc2nc(-c3ccccc3)cn12 (centres undefined),–,28.2 µM (active)
CC(Oc1ccc(Cl)cc1Cl)C(=O)/C=C/N(C)C (centres undefined),–,22.4 µM (active)
S=c1[nH]nc(-c2cccnc2)n1/N=C/C(Cl)=C\c1ccccc1,–,1.58 µM (active)
Cn1c(=O)c2cn(-c3cccc4ccccc34)cc2n(C)c1=O,-20.9% (inactive),–
O=c1[nH]n(-c2cccc(Cl)c2)c2ncccc12,–,6.31 µM (active)
FC(F)(F)c1cc(-c2ccco2)nc(N2CCOCC2)n1,-8.04% (inactive),–
CC(C)NS(=O)(=O)c1ccc(OCC(=O)Nc2ccc3c(c2)OCCO3)cc1,0.139% (inactive),–
O=C(Nc1nc(-c2ccc3c(c2)OCO3)cs1)c1ccncc1,-1.69% (inactive),–
Cc1cc(C=O)c(C)n1-c1ccc(NC2CCCCC2)c([N+](=O)[O-])c1,–,7.94 µM (active)
CN(C)C(CNC(=O)CCCOc1ccccc1)c1ccco1 (centres undefined),-16.9% (inactive),–
COC(=O)c1cc(C(=O)N(Cc2ccccc2)c2ccccn2)cc([N+](=O)[O-])c1,-15.3% (inactive),–
COc1cc(OC)cc(C(=O)NCC(=O)OCc2csc(-c3ccccc3)n2)c1,-9.37% (inactive),–
O=C(CSc1nnc(-c2cccs2)n1-c1ccccc1)NCc1ccco1,-2.44% (inactive),–
CC(=O)c1c(Nc2ccccc2)sc(C(=O)c2ccccc2)c1C,-1.98% (inactive),–
Cc1ccc2c(CSc3nncs3)cc(=O)oc2c1,-18.3% (inactive),–
O=C1c2cccc3cc(Br)cc(c23)C(=O)N1Nc1ccccc1,-5.3% (inactive),–
CCCN1CNC(=S)N(CCc2ccccc2)C1,1.42% (inactive),–
CCC(C(=O)OCC(=O)Nc1ccc(C(=O)Nc2ccc(OC)cc2)cc1)c1ccccc1 (centres undefined),-12.4% (inactive),–

Compound,"activity change, negative = inhibition",Potency
Cn1c(SCC(=O)NC2CCCCC2)nnc1-c1cc2ccccc2o1,-3.43% (inactive),–
c1c2c(cc3sc(N4CCCCC4)nc13)OCCO2,–,25.1 µM (active)
COc1ccc(N(C(=O)c2ccc(C)cc2)S(=O)(=O)c2cccs2)cc1,-10% (inactive),–
CCOC(=O)C1CCCN(C(=O)c2cncc(Br)c2)C1 (centres undefined),-7.12% (inactive),–
CCCCN1C(=O)c2ccc(C(=O)Nc3ccc(S(=O)(=O)N(C)C)cc3)cc2C1=O,-11.6% (inactive),–
O=C(CCc1ccccc1)Nc1nn[nH]n1,-9.52% (inactive),–
Cc1cc(C)c(C#N)c(SCS(=O)c2ccc(C(C)(C)C)cc2)n1 (centres undefined),–,15.8 µM (active)
COc1cccc(NC(=S)NC(=O)c2c(Cl)c(C)nn2C)c1,-18.7% (inactive),–
Cc1cccc(Nc2ccccc2C(=O)NCc2ccco2)c1C,-6.4% (inactive),–
COC(=O)c1ccc(NC(=O)Nc2ccc(C)cc2)cc1,-17.3% (inactive),–
CCCSc1nc2c(c(=O)[nH]c(=O)n2C)n1CCc1ccccc1,-20.7% (inactive),–
CN(C)CCSc1nc(N)c2c3c(sc2n1)COC(C)(C)C3,-15.6% (inactive),–
CCCCCCn1c(SCC(=O)c2ccccc2)nc2c1c(=O)[nH]c(=O)n2C,-21.9% (inactive),–
CC1CN(S(=O)(=O)c2ccc(C(=O)NN3CCN(C)CC3)cc2)CC(C)O1 (centres undefined),-9.75% (inactive),–
O=C(NCCN1CCOCC1)c1cc(Sc2cccc(Cl)c2)nc2ccccc12,-1.7% (inactive),–
Cn1c(-c2ccc(F)cc2)cnc1SCC(=O)NCc1ccco1,–,31.6 µM (active)
CN(c1ccccc1)S(=O)(=O)c1ccc(Cl)c(C(=O)NCCc2c[nH]c3ccccc23)c1,-0.557% (inactive),–
Fc1ccc2nc(N3CCCCC3)sc2c1,-12.2% (inactive),–
Cn1nnc(NC(=O)CSc2ncn[nH]2)n1,-3.42% (inactive),–
O=C(NCC1CCCO1)c1ccc2ccccc2n1 (centres undefined),-27.3% (inactive),–

Compound,"activity change, negative = inhibition",Potency
Cc1ccc(C2C3=C(Nc4[nH]n(-c5ccccc5)c(=O)c42)c2ccccc2C3=O)cc1 (centres undefined),-23.6% (inactive),–
O=C(N/N=C/c1c(Cl)[nH]c2ccccc12)c1sc2ccccc2c1Cl,-16.9% (inactive),–
CCc1nnc(NC(=O)CCN(c2ccc(C)cc2)S(=O)(=O)c2ccccc2)s1,-10.2% (inactive),–
CCc1c(C)n([O-])c2c([n+]1=O)CCCCC2,-4.11% (inactive),–
Cn1cc(/C=C/c2nc3ccccc3c(=O)n2-c2cccc([N+](=O)[O-])c2)c2ccccc21,-11.6% (inactive),–
C/C(CCC(=O)OC[C@H]1O[C@H](C#Cc2ccccc2)C=C[C@@H]1Oc1ccc(C)cc1)=N\OC[C@@H](O)[C@H]1O[C@@H]2OC(C)(C)O[C@@H]2[C@H]1O,-19.5% (inactive),–
O=C(O)c1cccc(S(=O)(=O)Nc2ccc(O)cc2Sc2nc3ccccc3s2)c1,–,10 µM (active)
C/C(Cc1ccccc1)=N\NC(=O)CNC(=O)c1cccc(Br)c1,-6.55% (inactive),–
Cc1cccc(N2C(=O)C3C(c4ccccc4)OC4(C(=O)c5ccccc5C4=O)C3C2=O)c1 (centres undefined),-4.94% (inactive),–
Cc1ccc(N/N=C2\COC(C)(C)CC2=O)cc1,-19.3% (inactive),–
O=C(CSc1nc2c(cnn2-c2ccc(F)cc2)c(=O)[nH]1)N1CCCCCC1,–,15.8 µM (active)
CCOC(=O)Cc1csc(SCC(=O)NC(C)C23CC4CC(CC(C4)C2)C3)n1 (centres undefined),-15.9% (inactive),–
Cc1cn(C2OC[C@@H](O)[C@@H]2CO)c(=O)[nH]c1=O (some centres undefined),-7.64% (inactive),–
S=c1[nH]nc2c3c4c(sc3ncn12)CCCC4,–,20 µM (active)
CCC(CC)c1nnc(NC(=O)/C=C/c2ccco2)s1,-29.6% (inactive),–
COc1ccc(-c2nc(CS(=O)CC(=O)N3CCc4ccccc4C3)c(C)o2)cc1 (centres undefined),-23.2% (inactive),–
CN(c1ccccc1)S(=O)(=O)c1cccc(NC(=O)Cc2c(F)cccc2Cl)c1,-8.06% (inactive),–
Cn1nnc2cc(C(=O)NCCC3=CCCCC3)ccc21,-28.7% (inactive),–
O=C(c1cc(-c2ccc(O)cc2)on1)N1CCCc2ccccc21,-28% (inactive),–
